ClpP mod: qHTS Assay for Activators of ClpP; ATP-dependent Clp protease proteolytic subunit (Bacillus subtilis (strain 168)), P80244; purified B. subtilis ClpP, FRET peptide cleavage, 20 min; Potency, µM (titrated, usually from 57.5 µM); 1.9% of 340,000 active; AID 651965, 2013; active means well fitted falling curve with a large enough effect; inconclusive means small, poorly fitted or top-dose-only effect; inactive means no such curve, though single readings can be large or run the other way; further: the source files actives as falling curves though it sought activators and does not explain the sign; nearly all actives have a fitted effect of over 65% in size
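Purified B. subtilis ClpP, 10 microg/mL final in Tris/HCl pH8 with KCl, BSA, glycerol and Tween-20, cleaved an Abz/nitrotyrosine-quenched decapeptide. Fluorescence (ex 320, em 430) was read at 0 and 20 min at room temperature. Delta was normalized to 5.8 microM ADEP and DMSO/no-enzyme controls.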
TDP1 block: qHTS Assay for Inhibitors of Tyrosyl-DNA Phosphodiesterase (TDP1); recombinant TDP1, AlphaScreen DNA substrate cleavage; Potency, µM (highest dose often 130 µM), actives largely listed as inhibitors; 0.28% of 350,000 active; further: nearly all actives have a fitted effect of over 40% in size
Target sequence (Q9NUW8 whole entry, looked up): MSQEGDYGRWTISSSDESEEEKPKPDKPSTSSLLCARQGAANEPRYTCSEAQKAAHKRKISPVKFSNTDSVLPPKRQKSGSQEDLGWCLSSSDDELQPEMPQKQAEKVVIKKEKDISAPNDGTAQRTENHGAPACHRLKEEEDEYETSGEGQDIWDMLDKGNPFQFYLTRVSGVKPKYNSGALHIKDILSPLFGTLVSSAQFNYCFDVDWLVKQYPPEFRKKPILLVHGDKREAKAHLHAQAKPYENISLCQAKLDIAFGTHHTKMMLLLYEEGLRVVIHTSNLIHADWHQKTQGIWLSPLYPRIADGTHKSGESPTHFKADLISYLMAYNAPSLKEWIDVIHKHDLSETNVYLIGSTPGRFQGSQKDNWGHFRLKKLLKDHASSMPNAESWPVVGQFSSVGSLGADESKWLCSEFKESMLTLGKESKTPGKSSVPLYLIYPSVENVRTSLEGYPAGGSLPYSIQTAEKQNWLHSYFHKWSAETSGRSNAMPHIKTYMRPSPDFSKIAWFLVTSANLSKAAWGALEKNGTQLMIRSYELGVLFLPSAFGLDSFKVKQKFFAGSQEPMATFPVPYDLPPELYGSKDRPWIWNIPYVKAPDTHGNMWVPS
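Here, a 5' biotin and 3' phosphotyrosine-FITC DNA oligonucleotide reports Tdp1 activity: intact substrate bridges AlphaScreen beads, while cleavage leaves a 3' phosphate and drops signal. All incubations at room temperature.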
DT40 TDP1 CPT: qHTS for Inhibitors of human tyrosyl-DNA phosphodiesterase 1 (TDP1): qHTS in cells in presence of CPT; chicken DT40 Tdp1-/-;hTDP1 cells + 20 nM CPT, ATP luminescence, 48 h; Potency, µM (highest dose often 46.2 µM), most hits filed as inhibitors; 12% of 420,000 active; AID 686979, 2013; further: nearly all actives have a fitted effect of over 55% in size
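Cell growth measured by CellTiter-Glo luminescence after a minimum 48 h, 37 C compound exposure with 20 nM CPT in Tdp1-knockout DT40 cells stably expressing hTDP1, seeded 400/well; qHTS titration format.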
DT40 TDP1 no CPT: qHTS for Inhibitors of human tyrosyl-DNA phosphodiesterase 1 (TDP1): qHTS in cells in absence of CPT | 15% of 420,000 active | DT40 Tdp1-/- hTDP1 cells, no CPT, ATP luminescence, 48 h | Potency, µM (series often up to 46.2 µM), actives largely listed as inhibitors; further: nearly all actives have a fitted effect of over 55% in size
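Stably hTDP1-transfected Tdp1-null chicken DT40 cells were treated with library compounds minus camptothecin and grown for at least 48 hr at 37 °C, after which cellular ATP was quantified by luminescence.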
Hits are given with their value; - = inactive; ? = inconclusive; . = not tested or not shown; ! = not confirmed by another sample; [ ] = another dose, or the depositor's remark. In the library only some 17% were active in any assay of this set; here they are far more common. Unless noted, the call rests on the fitted dose curve; in most records, active means well fitted curve in the direction sought with a large enough effect; inconclusive means small, poorly fitted or top-dose-only effect, or another doubt; inactive means no such curve, though single readings can be large; an effect the other way counts as inactive or inconclusive.

SMILES	ClpP mod	TDP1 block	DT40 TDP1 CPT	DT40 TDP1 no CPT
CCc1ccc2c(CN3CCc4ccccc43)cc(=O)oc2c1	-	-	?	?
CC1(OC(=O)C2CCCC2)C(=O)C=C2C=C(c3ccsc3)N(CCc3c[nH]c4ccccc34)C=C2C1=O (stereo not given)	-	-[12.3 µM]	21µM	?
O=C(CSc1nc2c([nH]c3ccccc32)c(=O)n1-c1ccccc1F)Nc1cccc(Cl)c1	-	-	?	21µM
Cc1ccc2ncccc2c1	-	-	-	-
COc1ccc(CN2CC(=O)N(c3cc(Cl)ccc3C)C2=S)cc1OC	-	.	?	?
CC(=O)c1ccc(N2CCN(c3ccc4cc(S(=O)(=O)N5CCC(C)CC5)ccc4n3)CC2)cc1	-	-	?	7.3µM!
O=C1NC[C@@H](c2ccccc2)OC(=O)[C@@H](Cc2ccc(F)cc2)CC/C=C/C[C@@H]1CC(=O)N(CCO)Cc1ccccc1	-	-	16µM	15µM
c1ccc(N(c2ccccc2)c2nc(N3CCOCC3)nc(N3CCOCC3)n2)cc1	.	-	.	.
Cc1c(NC(=O)c2cc(-c3ccc(F)cc3)nc3ccccc23)c(=O)n(-c2ccccc2)n1C	.	-	?	12µM
COc1cc(CNc2ccc(N3CCCC3)cc2)ccc1OCc1ccccc1	-	-	1.64µM	2.06µM
C=CCn1c(SCC(=O)c2[nH]c(C)c(C(=O)OCC)c2C)nc2scc(-c3ccccc3)c2c1=O	-	-	11.6µM	16.4µM
CCOc1ccc(-c2c(C(=O)N/N=C/c3cccnc3)nnn2-c2nonc2N)cc1	-	50µM	-	-
Cc1ccc(N(C)S(=O)(=O)c2ccc(-c3cnc(C4CC4)o3)cc2)cc1	-	-	0.029µM	0.018µM
CC1(C)Cc2cccc(OCC(=O)OCC(=O)Nc3ccc(C(N)=O)cc3)c2O1	25µM	.	-	-
O=C(NCc1ccccc1)c1cc(C2CCCN(C(=O)C3CC3)C2)on1 (stereo not given)	-	.	-	-
COc1ccc(C2N3CC4(C)CN2CC(c2ccccc2)(C3)C4=O)cc1 (stereo not given)	-	-	?	?
COc1ccc(Cc2nc3ccc(C(=O)NCCc4ccc(OC)c(OC)c4)cc3o2)cc1	-	-	?	?
CCCCNC(=O)CSc1c2c(nc3ccc(Cl)cc13)CCCC2	-	-	?	?
COc1cccc(CNC(=O)c2oc3c(c2C)-c2nn(Cc4cccc(Cl)c4)cc2CC3)c1OC	-	-	16µM	21µM
Cc1ccc(NC(=O)c2cc(S(=O)(=O)NCCC3=CCCCC3)ccc2F)cc1F	-	-	?	16.4µM
CN(C(=O)CSc1nnc(-c2ccco2)n1C)C1CCCCC1	-	-	-	-
CN(Cc1ccco1)C(=O)[C@H](Cc1ccccc1)NC(=O)CC[C@H]1O[C@@H](n2ccc(=O)[nH]c2=O)[C@H](O)[C@@H]1O	-	.	-	-
COC(=O)c1cc(CNC(=O)c2ccc3ccccc3n2)cc(NC(=O)c2cccc(OC)c2)c1	.	.	-[9.04 µM]	-
COc1ccc(NC(=O)c2c(NCc3ccc(N(C)C)cc3)sc3c2CCC3)cc1	-	-	13µM	10µM
CCOC(=O)c1c(N2C(=O)CC(Sc3ccccc3C(=O)O)C2=O)sc2c1CCCC2 (stereo not given)	.	-	14.6µM	14.6µM
SMILES	ClpP mod	TDP1 block	DT40 TDP1 CPT	DT40 TDP1 no CPT
Nc1ccccc1OCCOc1ccccc1N	-	.	-	-
CCCOc1ccc(-c2nc(C#N)c(N3CCN(CC)CC3)o2)cc1	28µM	-	?	?
C=C(C)Cn1c(SCC(=O)c2ccc(Br)cc2)nc2sc3c(c2c1=O)CCCC3	-	-[12.3 µM]	-	-
O=C(Nc1cc2nn(-c3ccccc3)nc2cc1Cl)c1ccco1	-	-	-	-
CC1=NN(C(N)=S)C(=O)C1N=Nc1ccc(Cl)cc1 (stereo not given)	-	-	0.52µM	1.5µM
COc1cccc(CNc2nc3cc(-c4ccc(C(=O)N5CCN(C)CC5)cc4)sc3c(=O)n2C)c1	-	.	20.6µM	?
COc1ccc(CNC(=O)C(=O)NCC2CCCO2)cc1 (stereo not given)	-	-	16.4µM	20.6µM
O=C(Cn1cc(C(=O)c2ccccc2)c(=O)c2cc3c(cc21)OCCO3)Nc1ccc(F)c(F)c1	-	-	18µM	?
CCN1c2ccccc2-n2cccc2C12CCN(C(=O)Nc1ccccc1Br)CC2	-	-	?	?
CN1c2ccsc2C(O)=C(C(=S)Nc2ccccc2)S1(=O)=O	-	-	14.6µM	23.1µM
O=c1c(Cl)c(N/N=C/c2ccc(Br)cc2)cnn1-c1ccccc1	?	-	?	?
CCN(C(=O)c1ccc2c(SCC(=O)O)c3c(nc2c1)CCC3)c1cc(Cl)ccc1OC	-	-	-	-
O=C(Nc1cccc([N+](=O)[O-])c1)c1ccncc1	-	-	-	-
CC1(C(=O)NC2CCN(Cc3ccccc3)CC2)CCN1Cc1cc2ccccc2o1 (stereo not given)	-	.	?	-
Cc1cc(-c2cc(-c3ccc(Cl)cc3)on2)nc(NCC2CC2)n1	14µM	-	?	-
Cc1ccc(NC(=O)CCn2c(=O)[nH]c3ccsc3c2=O)cc1F	.	-	-	-
CC1(C(=O)NS(=O)(=O)c2ccc(Br)cc2)CCN1C(=O)CCC1CCCC1 (stereo not given)	-	.	-	-
CC(=O)N1CCCc2cc(S(=O)(=O)N3CCC(C)CC3)ccc21	-	-	-	-
CCOC(=O)C1=C(C)NC(C)=C(C(=O)OC)[C@@H]1c1cccc([N+](=O)[O-])c1	.	-[21 µM]	.	.
Cc1oc(-c2cccc(Cl)c2)nc1Cn1c(SCc2ccccc2F)nc2ccncc21	-	-	16µM	23µM
CCCNC(=O)c1ccc(N2CCC3(CC2)CC(c2ccccc2)=NO3)c(NC(=O)c2ccc(Br)cc2)c1	?	.	?	-
CS(=O)(=O)c1cnc(-c2ccccc2)nc1-c1ccccc1Cl	.	-	-	-
Cc1nc(N2CCCC2)c2nnn(Cc3ccccc3Cl)c2n1	-	-	13µM	25.9µM
CCCCC(c1nnnn1CC1CCCO1)N1CCN(c2cccc(C)c2C)CC1 (stereo not given)	-	-	?	16.4µM
CCC(C)NC(=O)CSc1c2c(nc3cc(Cl)ccc13)CCCC2 (stereo not given)	-	-	?	?
SMILES	ClpP mod	TDP1 block	DT40 TDP1 CPT	DT40 TDP1 no CPT
Cc1cc(NC(=O)c2ccccc2)n(-c2nc3ccccc3[nH]2)n1	-	-	?	-
CCCN(CCC)S(=O)(=O)c1ccc(Cl)c([N+](=O)[O-])c1	.	-	?	14.6µM
COc1cccc(C2C(C(=O)Nc3ccc(Cl)cc3)=C(C)Nc3nc4ccccc4n32)c1 (stereo not given)	-	-	20.6µM	-
O=C(Cn1cnnn1)Nc1cccc(S(=O)(=O)N2CCCCC2)c1	.	-	-	-
CCCCC/C=C\C/C=C\C/C=C\C=C\C(O)CCCC(=O)O (stereo not given)	.	-	.	.
COc1ccc(CC(=O)Nc2nc(-c3ccc(F)c(F)c3)cs2)cc1	.	-	21µM	16µM
COc1ccc(CNC(=O)c2ccc(-c3nc(CSc4ccccc4)c(C)o3)cc2)c(OC)c1	-	-	-	-
CC1(C)Cc2cccc(OCC(=O)Nc3ccccc3F)c2O1	-	.	?	?
O=C(O)C1CCN(c2nc(-c3ccccc3)nc3c2oc2ccccc23)CC1	-	-	-	?

Screening data from PubChem.
